In PubChem BioAssay:
For part of these data: Potency and affinity values are given separately. Inconclusive results are not listed. Active and inactive are the calls of the source. Unless noted, how the calls were made is not given here.

What was measured:
[1] = system: XIP peptide (Xip251-270) binding; assay: small-molecule binders of XIP peptide, primary screen, biochemical, small-molecule microarray, fluorescence 635/667 nm, 0.1 µg/mL protein (AID 1182); settings: fluorescent protein binding, 635 nm; higher = more signal, called active from +8 up or from −8 down unless noted
XIP peptide (Xip251-270) = assay: small-molecule binders of XIP peptide, primary screen, biochemical, small-molecule microarray, fluorescence 635/667 nm, 0.5 µg/mL protein (AID 1183); settings: small-molecule microarray binding, fluorescence 635 nm; higher = more signal
[2] = Plasmodium falciparum growth inhibition, primary screen, strain 3D7, DAPI fluorescence, 100 nL (AID 1184);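 further: parasites grown inside human red blood cells in medium with human serum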; settings: P. falciparum 3D7 growth, 3 d, higher = more signal
[3] = target: Homeobox protein Hox-A13 (Mus musculus) (UniProt Q62424); assay: inhibitors of HoxA13-DNA binding, primary screen, biochemical, fluorescence polarization, labeled oligonucleotide (AID 1185); settings: 15 min; higher = more signal, called active from +8 up or from −8 down unless noted
Homeobox protein Hox-A13 (Mus musculus), sequence (Q62424 whole entry, looked up): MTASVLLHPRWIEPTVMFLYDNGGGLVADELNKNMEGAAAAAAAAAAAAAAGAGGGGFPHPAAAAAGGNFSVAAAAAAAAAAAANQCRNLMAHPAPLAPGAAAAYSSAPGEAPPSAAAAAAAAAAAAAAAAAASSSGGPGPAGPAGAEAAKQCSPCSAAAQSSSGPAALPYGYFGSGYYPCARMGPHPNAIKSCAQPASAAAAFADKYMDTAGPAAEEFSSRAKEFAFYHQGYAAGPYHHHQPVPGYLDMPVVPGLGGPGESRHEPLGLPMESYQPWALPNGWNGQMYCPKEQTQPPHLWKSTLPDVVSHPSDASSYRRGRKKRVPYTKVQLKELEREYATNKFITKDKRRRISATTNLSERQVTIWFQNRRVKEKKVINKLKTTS

[4] = inhibitors of hydroxyurea-induced Chk1 phosphorylation, primary screen, imaging, HeLa, phospho-Chk1 antibody, percent positive cells (AID 1186); settings: hydroxyurea-induced phospho-Chk1 immunofluorescence imaging, higher = more signal
[5] = inhibitors of hydroxyurea-induced Chk1 phosphorylation, primary screen, imaging, HeLa, phospho-Chk1 nuclear intensity (AID 1187); settings: hydroxyurea-induced phospho-Chk1 immunofluorescence imaging, higher = more signal
[6] = target: Adenosylmethionine-8-amino-7-oxononanoate aminotransferase (Mycobacterium tuberculosis (strain ATCC 25618 / H37Rv)) (UniProt P9WQ81); assay: inhibition of purified M. tuberculosis BioA – biochemical, plate reader, cherry-pick samples, dose response (AID 651683); settings: purified M. tuberculosis BioA enzyme; series mostly up to 10 µM
Adenosylmethionine-8-amino-7-oxononanoate aminotransferase (Mycobacterium tuberculosis (strain ATCC 25618 / H37Rv)), sequence (P9WQ81 whole entry, looked up): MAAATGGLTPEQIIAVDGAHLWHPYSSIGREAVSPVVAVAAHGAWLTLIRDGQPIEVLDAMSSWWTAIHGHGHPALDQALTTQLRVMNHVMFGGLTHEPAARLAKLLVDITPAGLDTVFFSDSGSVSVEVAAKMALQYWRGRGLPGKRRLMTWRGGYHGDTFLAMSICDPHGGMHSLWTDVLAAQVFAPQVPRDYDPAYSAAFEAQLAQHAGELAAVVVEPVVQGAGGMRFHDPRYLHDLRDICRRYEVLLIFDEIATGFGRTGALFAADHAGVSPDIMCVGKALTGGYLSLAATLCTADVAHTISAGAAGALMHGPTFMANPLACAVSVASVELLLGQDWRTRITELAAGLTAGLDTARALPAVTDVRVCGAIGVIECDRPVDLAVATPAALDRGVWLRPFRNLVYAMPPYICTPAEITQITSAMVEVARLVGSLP

[7] = inducers of Cryptococcus neoformans cell lysis, dose response, AK release luminescence, cherry-picks (AID 687000;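 active means fitted dose curve reaches 40% lysis signal rise at or below the highest valid concentration tested for that sample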;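 further: luminescent detection of adenylate kinase leaking from lysed yeast; 0% = median neutral control signal and 100% = double that signal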); settings: C. neoformans lysis, adenylate kinase release luminescence, 4 h; series mostly up to 15 µM
[8] = HepG2 cell cytotoxicity, dose response, cytotoxicity control, cherry-picks, set 2 (AID 687002;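 active means a dose-response fit showing signal loss, with half-maximal concentration no higher than twice the top tested dose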); settings: HepG2 viability, ATP luminescence (CellTiter-Glo), 48 h; series mostly up to 26 µM
[9] = Cryptococcus neoformans growth inhibition, dose response, Alamar Blue, cherry-picks (AID 686998;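 active means falling signal with fitted half-maximal potency no higher than twice the top valid tested dose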); settings: 24 h; series mostly up to 35 µM

CCCc1cc2c(n1Cc1ccc(C)cc1)C(C)C1CN(C(=O)c3ccccc3)C(C)(C(=O)OC)C21 (centres undefined)
composite z-score [1]: 0.707 (inactive) | composite z-score (XIP peptide (Xip251-270)): 0.73 | z-score [2]: -0.0901 | z-score [3]: -2.8 (inactive) | z-score [4]: -0.364 (inactive) | z-score [5]: 0.0089 (inactive)

OCc1ccc(C2=CC(C3CC3)N(Cc3sc4ccccc4c3Cl)CC2)cc1 (centres undefined)
composite z-score [1]: 1.51 (inactive) | composite z-score (XIP peptide (Xip251-270)): 0.625 | z-score [2]: -3.04 | z-score [3]: 3.12 (inactive) | z-score [4]: -0.6 (inactive) | z-score [5]: -0.744 (inactive)

OCc1ccc(C2=CC(c3cccs3)N(Cc3cccc(OC(F)(F)F)c3)CC2)cc1 (centres undefined)
composite z-score [1]: 0.209 (inactive) | composite z-score (XIP peptide (Xip251-270)): -0.0913 | z-score [2]: -3.09 | z-score [3]: -1.91 (inactive) | z-score [4]: -0.308 (inactive) | z-score [5]: -0.44 (inactive)

O=C(O)CSc1ncnc2scc(-c3ccc(Br)cc3)c12
outcome [6]: inactive

Nc1cc(C(=O)O)ccc1Nc1ccccc1
outcome [6]: inactive

N#Cc1ccc(-c2ccc3c(c2)[C@@H]2[C@@H](CCN2C(=O)c2ccc(F)cc2)[C@@H](CO)N3)cc1
outcome [6]: inactive

O=C(c1ccncc1)N1CC[C@@H]2[C@@H](CO)Nc3ccc(Br)cc3[C@@H]21
outcome [6]: inactive

CC(=O)OC1(C)CC(C)C(=O)C(C(O)CC2CC(=O)NC(=O)C2)C1 (centres undefined)
outcome [7]: inactive | outcome [8]: inactive

CC[C@H](C)[C@@H]1NC(=O)CNC(=O)c2csc(n2)[C@H](C(C)(C)O)OC(=O)C(C)(C)[C@H](CCCC(C)(Cl)Cl)OC(=O)c2csc1n2
outcome [8]: inactive

CN1c2ccc(-c3cccc(F)c3)cc2[C@@H]2[C@@H](CCN2C(=O)c2ccncc2)[C@H]1CO
outcome [6]: inactive

COC(=O)C1(C)C=C2C(=C(C)C(=O)C2C)CN1 (centres undefined)
composite z-score [1]: -0.309 (inactive) | composite z-score (XIP peptide (Xip251-270)): -0.628 | z-score [2]: -1.06 | z-score [3]: -3.26 (inactive) | z-score [4]: 0.414 (inactive) | z-score [5]: 0.354 (inactive)

CCOc1ccc(-n2c(SCC(N)=O)nc3c(c2=O)SCC3)cc1
outcome [6]: inactive

O=C(C[C@H]1C[C@H]2c3cc(NC(=O)c4cccnc4)ccc3O[C@H]2[C@H](CO)O1)NCc1ccccn1
outcome [6]: inactive

COc1ccccc1-c1cc(C(F)(F)F)nc(S(=O)(=O)CCCC(=O)O)n1
outcome [6]: inactive

O=C(CN1C(=O)/C(=C/c2cccc(Br)c2)SC1=S)Nc1cccnc1
outcome [6]: inactive

Cc1ccc(NCc2nnc(SCC(=O)N3CCc4ccccc43)n2C)cc1
outcome [6]: inactive

CC(Oc1cc2oc(=O)c3c(c2cc1Cl)CCC3)C(=O)NCc1cccnc1 (centres undefined)
outcome [6]: inactive

C=C(CC1(C(C)NP(=O)(c2ccccc2)c2ccccc2)CC1)c1ccccc1 (centres undefined)
composite z-score [1]: -0.131 (inactive) | composite z-score (XIP peptide (Xip251-270)): 0.858 | z-score [2]: -1.1 | z-score [3]: -5.49 (inactive) | z-score [4]: 0.137 (inactive) | z-score [5]: 0.321 (inactive)

CCCc1cc2c(n1CCO)C(C)C1CN(C(=O)c3ccccc3)C(C)(C(=O)OC)C21 (centres undefined)
composite z-score [1]: 0.26 (inactive) | composite z-score (XIP peptide (Xip251-270)): 0.719 | z-score [2]: 0.119 | z-score [3]: -4.02 (inactive) | z-score [4]: 1.28 (inactive) | z-score [5]: 1.1 (inactive)

Cc1c(OC(C)C(=O)NCC2CCC(C(=O)O)CC2)ccc2c1oc(=O)c1ccccc12 (centres undefined)
outcome [6]: inactive

C[C@@H]1CN([C@@H](C)CO)C(=O)CCCn2nncc2CO[C@H]1CN(C)C(=O)Oc1cccc2ccccc12
outcome [9]: inactive | outcome [8]: inactive

Cc1ccc(S(=O)(=O)N(C)C)cc1NC(=O)CSc1nncs1
outcome [6]: inactive
